PfHsp90 set2 – reduces growth (ATP signal) of yeast expressing P. falciparum Hsp90 | S. cerevisiae expressing PfHsp90, BacTiter-Glo ATP, 48 h; yeast lacking PDR1 and PDR3 efflux regulators | inhibition, % at 9.4 µM | 310,000 compounds, 0.32% hits;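 active = every replicate shows inhibition above about 80%, whatever the replicate mean, limit read from the data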;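 also: 0% = DMSO neutral controls and 100% = 20 µM radicicol positive controls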
NSD2 inh – NSD2 (human) methyltransferase inhibition; inhibition, % at 12.5 µM; O96028; NSD2 peptide methylation, AlphaScreen, 120 min; 310,000 compounds, 0.54% hits; in the data active = inhibition above about 50%
Target sequence (O96028 whole entry, looked up): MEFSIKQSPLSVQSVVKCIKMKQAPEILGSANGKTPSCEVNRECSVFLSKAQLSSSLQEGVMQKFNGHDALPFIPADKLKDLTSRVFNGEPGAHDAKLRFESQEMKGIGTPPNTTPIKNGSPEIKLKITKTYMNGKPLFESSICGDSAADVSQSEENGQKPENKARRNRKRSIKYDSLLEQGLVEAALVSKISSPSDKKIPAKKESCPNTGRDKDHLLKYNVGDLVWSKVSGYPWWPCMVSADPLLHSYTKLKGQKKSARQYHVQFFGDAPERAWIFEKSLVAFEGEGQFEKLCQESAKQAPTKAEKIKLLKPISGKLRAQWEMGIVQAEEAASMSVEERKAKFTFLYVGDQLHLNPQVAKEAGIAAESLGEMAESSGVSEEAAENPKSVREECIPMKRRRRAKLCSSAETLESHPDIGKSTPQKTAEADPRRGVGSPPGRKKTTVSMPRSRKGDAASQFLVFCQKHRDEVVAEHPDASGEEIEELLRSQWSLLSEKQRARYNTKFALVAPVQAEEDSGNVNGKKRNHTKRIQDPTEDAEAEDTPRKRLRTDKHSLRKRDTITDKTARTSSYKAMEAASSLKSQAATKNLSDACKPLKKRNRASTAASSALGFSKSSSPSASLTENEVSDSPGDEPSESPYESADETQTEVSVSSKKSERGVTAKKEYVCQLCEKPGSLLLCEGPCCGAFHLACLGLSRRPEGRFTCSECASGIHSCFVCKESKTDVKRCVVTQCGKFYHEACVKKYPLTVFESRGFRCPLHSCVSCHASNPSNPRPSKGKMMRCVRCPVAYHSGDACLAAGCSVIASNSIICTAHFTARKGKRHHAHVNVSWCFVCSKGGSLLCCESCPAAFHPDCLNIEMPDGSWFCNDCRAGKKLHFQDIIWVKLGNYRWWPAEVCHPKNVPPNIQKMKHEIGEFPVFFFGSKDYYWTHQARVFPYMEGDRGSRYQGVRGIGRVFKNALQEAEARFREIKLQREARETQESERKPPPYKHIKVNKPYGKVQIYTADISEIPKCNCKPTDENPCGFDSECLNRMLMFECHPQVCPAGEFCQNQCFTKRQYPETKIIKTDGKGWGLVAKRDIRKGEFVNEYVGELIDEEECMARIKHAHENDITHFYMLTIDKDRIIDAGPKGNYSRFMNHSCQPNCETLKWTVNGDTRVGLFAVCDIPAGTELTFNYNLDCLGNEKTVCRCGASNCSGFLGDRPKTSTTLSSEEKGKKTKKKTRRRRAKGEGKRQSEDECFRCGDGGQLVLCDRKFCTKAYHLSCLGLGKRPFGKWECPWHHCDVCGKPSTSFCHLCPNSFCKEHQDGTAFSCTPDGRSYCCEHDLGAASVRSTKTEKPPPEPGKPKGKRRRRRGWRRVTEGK
CASP6 VEID inh – blocks human caspase-6 cleavage activity; 350,000 compounds, 0.53% hits; purified caspase-6, Z-VEID-R110 cleavage fluorescence; P55212; inhibition, % at 12.5 µM;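 active = mean inhibition across replicates at least about 35%, with every replicate also reaching that limit, limit read from the data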;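 also: 0% = median of neutral control wells and 100% = no fluorescence left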
SIRT5 inh – blocks human SIRT5 desuccinylation of peptide; 330,000 compounds, 1.1% hits; AID 652115; inhibition, % at 15 µM; Purified SirT5, succinyl-peptide AMC, trypsin-coupled fluorescence; Q9NXA8; in the data active = inhibition above about 15%
ARNT TACC3 PPI – ARNT/TACC3 interaction disruption; Q9Y6A5; AlphaScreen His-ARNT PAS-B/GST-TACC3 binding, luminescence; TACC3 fragment carries E629A point mutation; inhibition, % at 9.99 µM; 390,000 compounds, 0.66% hits;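 active = mean inhibition of replicates at least 50% and at least half of replicates each reaching 50%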;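 also: 0% = complete ARNT plus TACC3 wells and 100% = ARNT alone without TACC3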
ARNT Alpha ctr – interferes with AlphaScreen signal, flagging false ARNT-TACC3 hits. His-ARNT PASB-GST AlphaScreen artifact counter-screen, luminescence. AC50, µM (series often up to 68 µM), inactives show top-dose activity change, negative = signal decrease. shares compounds with ARNT TACC3 PPI. 1,200 compounds, 50% hits;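 active = every separate test run was called active for a drop in luminescence, with AC50 within twice the top valid dose, actives reach about 71 µM in these data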
CASP1 counter – selectivity counter-screen: inhibitors of human caspase-1; shares compounds with CASP6 VEID inh; purified caspase-1, Z-YVAD-R110 cleavage fluorescence; activity change, negative = inhibition, % at 35 µM; 100 tested, under 10 active; AID 743289;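 active = compounds lowering fluorescence whose fitted half-maximal concentration is no more than twice their top tested dose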
AlphaScreen art – interferes with AlphaScreen signal, flagging NSD2 false positives | AlphaScreen artifact counterscreen, preloaded methylated H4 peptide | shares compounds with NSD2 inh | AC35, µM (doses to about 10 µM), for the others: at the top dose activity change, negative = signal loss | AID 1053174 | 1,500 compounds, 9.4% hits; call rule not given here
Starred values were filed as active, the others as inactive; . = no result given; [ ] = dose if it differs, or a comment. Rows were chosen to be rich in hits. Some 2.1% of all compounds tested hit in one or more screens of this group.

SMILES	PfHsp90 set2	NSD2 inh	CASP6 VEID inh	SIRT5 inh	ARNT TACC3 PPI	ARNT Alpha ctr	others
C/C=C/c1cnc2c(c1)C(=O)N([C@H](C)CO)C[C@H](C)[C@H](CN(C)C(=O)NC1CCCCC1)O2	.	.	-1	5	.	.
CCN(CC)CCCNc1nc2ccccc2c2[nH]c3ccc(OC)cc3c12	-10	56*	-21	.	57*	-34%	AlphaScreen art=-7%
O=C(NCC1CCCCC1)c1cc(-c2ccccc2)on1	.	.	.	.	.	4%[38 µM]
CCOCCCNc1nc(=S)[nH]c2cc(OC)c(OC)cc12	11	0	.	.	.	.
O=C(Nc1nnc(SCc2ccc(F)cc2)s1)c1ccccn1	101*	65*	3	6	79*	17µM*	AlphaScreen art=-7%
CN1CCN(/N=C/c2nc(-c3ccccc3Cl)n3ccccc23)CC1	3	67*	.	.	35*	-22%	AlphaScreen art=-5%
NC(=O)CC(NC(=O)c1ccccc1)c1ccc(NCc2ccccn2)c([N+](=O)[O-])c1 (stereo unspecified)	.	.	5	.	65*	-13%
COCCn1c2nc(=O)n(-c3ccccc3)c(=O)c-2nc2ccccc21	.	50*	70*	-4	.	.	CASP1 counter=5;AlphaScreen art=0%
O=C(/C=C/c1ccc([N+](=O)[O-])cc1)N1CCN(Cc2ccccc2)CC1	7	-2	1	-1	-3	.
CN(C)Cc1cn(CC[C@@H]2CC[C@@H](N)[C@H](CO)O2)nn1	.	.	0	0	9	.
COc1ccc(S(=O)(=O)N(C)C[C@@H]2Oc3ccc(NC(=O)NC(C)C)cc3CC(=O)N([C@@H](C)CO)C[C@H]2C)cc1	.	.	-1	3	2	.
CC1C/C(=C/c2ccccn2)C(=O)/C(=C/c2ccccn2)C1 (stereo unspecified)	7	.	.	.	4	.
O=C1c2c(O)cccc2Cc2cccc(O)c21	1	.	0	.	12	.
COc1cccc(-c2nnc(NC(=O)CCS(=O)(=O)c3ccc(C)cc3)o2)c1	24	-1	-7	-1	10	.
Cn1nc(-c2ccccn2)nc2c(=O)n(C)c(=O)nc1-2	-14	.	95*	3	67*	-1%	CASP1 counter=-3
O=C(C[C@@H]1C=C[C@H](NC(=O)C2CCC2)[C@H](CO)O1)NCC1CC1	.	.	0	3	.	.
Cc1[nH][nH]c(=O)c1C(c1ccc(-c2ccc(F)cc2)o1)c1c(C)[nH][nH]c1=O	8	156*	.	2	48*	-19%	AlphaScreen art=0%
O=[N+]([O-])c1cc2ncccc2c2ncccc12	.	56*	0	-4	.	.	AlphaScreen art=-6%
COC(=O)c1c(NC(=O)CN2C(=O)NC3(CCC(C)CC3)C2=O)sc2c1CCC2 (stereo unspecified)	29	-1	-4	-7	.	.
Nc1cc2c(cc1Br)[nH]c(=O)c1ccccc12	-12	.	42*	-1	21	.	CASP1 counter=6
CCN(CC)S(=O)(=O)c1ccc(NN)nc1	21	1	-1	-3	56*	45µM*
O=C(CSc1ccc2nnc(-c3ccccn3)n2n1)NCC1CCCO1 (stereo unspecified)	-21	.	1	-1	56*	-16%
COc1ccc(C2C(C#N)=C(N)Oc3n[nH]c(-c4ccccn4)c32)c(OC)c1OC (stereo unspecified)	31	4	.	.	60*	-20%
CC(CNc1ccccc1O)C(=O)O (stereo unspecified)	-11	12	56*	7	8	.	CASP1 counter=-2
CCOC(=O)c1sc2nc(OCCN3CCOCC3)cc(C)c2c1N	.	.	82*	17*	.	.	CASP1 counter=5
SMILES	PfHsp90 set2	NSD2 inh	CASP6 VEID inh	SIRT5 inh	ARNT TACC3 PPI	ARNT Alpha ctr	others
Cc1ccc(S(=O)(=O)N[C@H]2C=C[C@@H](CC(=O)NCc3ccncn3)O[C@H]2CO)cc1	.	.	3	-4	-7	.
Cc1[nH][nH]c(=O)c1C(c1ccc(-c2ccc(C(=O)O)cc2)o1)c1c(C)[nH][nH]c1=O	-10	89*	9	7	72*	-11%	AlphaScreen art=1%
O=[N+]([O-])c1c(Nc2ccccn2)cc(Cl)c2nonc12	108*	4	59*	-6	40	.	CASP1 counter=-1
N[C@@H]1CC[C@@H](CCn2cc(-c3ccccn3)nn2)O[C@H]1CO	.	.	3	1	76*	3.8µM*
Cc1ccc(C(=O)N/N=C/c2ccc(-c3cccc(Cl)c3)o2)cn1	-12	0	-1	12	4	.
Cn1cnc(S(=O)(=O)N2C[C@H](O)COC[C@H]3O[C@H](CC(=O)NC4Cc5ccccc5C4)CC[C@@H]32)c1	.	.	-1	1	-6	.
CN(Cc1ccccc1)C(=O)c1[nH]cnc1C(=O)Nc1nccs1	12	.	-2	.	55*	-30%
CO[C@H]1CN(C)C(=O)c2cc(NC(C)=O)ccc2OC[C@@H](C)N(Cc2ccccc2C(=O)O)C[C@H]1C	.	.	0	-2	-20	.
CN1/C(=N\O)c2cccc3cccc1c23	-10	55*	.	.	52*	-25%	AlphaScreen art=8%
Cn1c(=O)[nH]c(=O)c2c1nc(N/N=C/c1cccnc1)n2Cc1ccc(Cl)cc1	.	0	0	-2	.	.
COc1ccc(NC(=O)Nc2ccc3c(c2)C(=O)N([C@H](C)CO)C[C@@H](C)[C@@H](CN(C)C(=O)c2ccccc2)OCCCC[C@H](C)O3)cc1	.	.	-1	0	2	.
O=C(C[C@@H]1C[C@H]2c3cc(NC(=O)NC4CCCCC4)ccc3O[C@H]2[C@@H](CO)O1)NCc1ccccn1	.	.	0	-3	9	.
O=C(Nc1ccc(S(=O)(=O)Nc2ncccn2)cc1)c1ccccc1NS(=O)(=O)c1ccc(F)cc1	34	-1	4	-1	-5	.
Cc1cc(=O)n2[nH]c(-c3ccco3)nc2n1	19	68*	.	.	-1	.	AlphaScreen art=-6%
CC(=O)NC(c1cc(Cl)c2cccnc2c1O)C(C)C (stereo unspecified)	6	.	.	.	58*	38µM*
O=c1[nH]c(Nc2ccc(F)cc2)cc2ccccc12	.	97*	100*	2	38	.	CASP1 counter=6
Oc1cc(NCCN2CCOCC2)cc2cccnc12	7	.	90*	-3	59*	11µM*	CASP1 counter=-2

Source: PubChem BioAssay
